Compound activity as filed in PubChem BioAssay.
Cy5 interf NS3h: Cy5 fluorescence quenchers or enhancers, artefact control for HCV NS3 helicase inhibitor project, biochemical, ChemBridge library, Cy5 readout | Cy5-dT15 DNA with NS3h, fluorescence interference; actives lie on both sides; signal over control mean, under 1 quenches | fluorescence interference ratio at 100 µM | 16,000 tested, 6% active | AID 720488, 2013;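 active means compound fluorescence over control fluorescence at most 0.8, a quencher, or at least a set upper limit, an enhancer; inactive means ratio between 0.8 and the set upper limit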
NS3h inh CB: HCV NS3 helicase inhibitors, primary screen, biochemical, fluorescence polarization, ChemBridge library. inhibition, % at 100 µM. NS3h Cy5-dT15 DNA binding. Hepatitis C virus NS3 helicase. 16,000 tested, 1.6% active;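 active means inhibition above the average over every tested compound plus 3 SD, cut at about 40% in these data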
HCV NS3h conf: HCV NS3 helicase inhibitors, retest, confirmation, biochemical, fluorescence polarization, ChemBridge library. shares compounds with NS3h inh CB. NS3h binding to Cy5-dT15 DNA. inhibition, % at 100 µM. 240 tested, 20% active. AID 720485, 2013;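 active means percent inhibition of 50% or more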
SSB FP counter: E. coli SSB-DNA binding inhibitors, counter-screen for HCV NS3 helicase inhibitor project, biochemical, fluorescence polarization, selected ChemBridge compounds | inhibition, % at 100 µM | AID 720486, 2013 | shares compounds with NS3h inh CB | E. coli SSB binding Cy5-dT15 | 240 tested, 40% active;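 active means inhibition of at least 50%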;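 further: displacers lower Cy5 polarization so higher inhibition means more SSB displaced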
Target sequence (P0AGE0 whole entry, looked up): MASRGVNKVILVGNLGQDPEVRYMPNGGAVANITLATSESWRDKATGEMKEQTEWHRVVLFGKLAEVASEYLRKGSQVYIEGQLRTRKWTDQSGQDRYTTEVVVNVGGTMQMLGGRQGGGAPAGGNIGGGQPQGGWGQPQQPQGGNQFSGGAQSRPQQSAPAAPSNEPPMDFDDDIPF
Cy5 SSB interf: Cy5 fluorescence interference with SSB-bound oligo, artefact control for HCV NS3 helicase inhibitor project, biochemical, E. coli SSB, selected ChemBridge compounds | shares compounds with NS3h inh CB | Cy5-dT15/E. coli SSB fluorescence interference; actives lie on both sides | fluorescence interference ratio at 100 µM | 240 tested, 8% active;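 active means fluorescence interference ratio at or above 1.2, signal boosting, or at or below 0.8, signal quenching; inactive means ratio between 0.8 and 1.2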;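 further: ratio of compound well signal to mean negative control signal so 1 means no effect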
Cy5 interf conf: Cy5-DNA-NS3h complex fluorescence interference, confirmation, artefact control for HCV NS3 helicase inhibitor project, biochemical, ChemBridge library | shares compounds with NS3h inh CB | fluorescence interference ratio at 100 µM, hits read low | 240 tested, 44% active | Cy5-dT15 DNA/NS3h fluorescence interference counterscreen;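 active means fluorescence interference ratio at or below 0.8 quencher or at or above a set limitenhancer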;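 further: ratio of compound fluorescence to mean of negative controls so 1 means no interference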
* marks the source's active call; other numbers are inactive results; x = not tested or not shown. Compounds with a hit are over-represented: about 6.9% of the library has one in this group of screens.

SMILES | Cy5 interf NS3h | NS3h inh CB | HCV NS3h conf | SSB FP counter | Cy5 SSB interf | Cy5 interf conf
Cc1cc(C)n(/N=C\c2c[nH]c3ccccc23)c(=O)c1C#N | 1.02 | 4.0 | x | x | x | x
O=C1NC(=O)N(c2ccc(Cl)cc2)C(=O)/C1=C/c1ccc(-c2ccc(Cl)c(C(=O)O)c2)o1 | 1.05 | 67.2* | 62.6* | 76.9* | 0.937 | 0.852
CCOC(=O)COc1ccc(/C=C(/C#N)C(=O)Nc2ccccc2C)cc1 | 0.996 | 6.6 | x | x | x | x
COc1ccc(NC(=O)CSc2ncccn2)cc1 | 1.08 | 0.3 | x | x | x | x
CN(C)c1ccc(NC2=NS(=O)(=O)c3ccccc32)cc1 | 0.945 | 0.3 | x | x | x | x
COc1cc(C(=O)N2CCN(Cc3ccccc3)CC2)c([N+](=O)[O-])cc1OC | 0.956 | 4.0 | x | x | x | x
CCN1C(=O)/C(=C\c2cccc(O)c2)SC1=S | 1.01 | 33.5 | x | x | x | x
O=C1NN(c2ccc(Cl)cc2)C(=O)/C1=C\c1ccc(-c2ccc(Cl)c(C(=O)O)c2)o1 | 0.804* | 52.1* | 36.2 | 28.4 | 0.968 | 0.916
Cc1ccc(S(=O)(=O)NC(C)(C)C(=O)O)cc1 | 1.05 | -4.3 | x | x | x | x
CCc1cc(=O)oc2cc(C)cc(OC(C)=O)c12 | 1.06 | 1.2 | x | x | x | x
CCOc1cc(OCC)cc(C(=O)Nc2cccc([N+](=O)[O-])c2)c1 | 1.01 | 13.4 | x | x | x | x
O=C1C=CC(=O)N1c1ccc(OC(F)F)cc1 | 0.822 | 46.2* | 33.0 | 9.0 | 0.943 | 0.864
CCOc1ccc(N2C(=O)C=CC2=O)c([N+](=O)[O-])c1 | 0.971 | 63.8* | 46.8 | 4.1 | 0.966 | 0.951
COc1ccc(N=C(NOC(C)=O)c2ccc(Cl)cc2)c(OC)c1 | 0.73* | 10.5 | x | x | x | x
O=C1C=CC(=O)N1c1ccc([N+](=O)[O-])cc1Br | 0.916 | 88.3* | 61.6* | 0.5 | 0.939 | 0.758*
Cc1ccc(C2CC(C(F)(F)F)n3ncc(C(=O)N(Cc4ccccc4)Cc4ccccc4)c3N2)cc1 (configuration not stated) | 0.942 | 8.3 | x | x | x | x
CCC(=O)Nc1cccc2c1C(=O)c1ccccc1C2=O | 1.06 | 10.6 | x | x | x | x
C=CCn1c(SCC(=O)O)nnc1-c1ccc(OC)cc1 | 1.05 | -3.8 | x | x | x | x
CCCCOc1ccc(C(=O)NCC(C)c2ccccc2)cc1 (configuration not stated) | 0.9 | 7.2 | x | x | x | x
CN(C)c1ccc(/C=C(\NC(=O)c2ccccc2)C(=O)N/N=C\c2cc(O)ccc2[N+](=O)[O-])cc1 | 0.646* | 44.9* | 24.5 | 75.7* | 0.791* | 0.728*
COc1cc(Br)c(C2C3=C(CC(C)(C)CC3=O)OC3=C2C(=O)CC(C)(C)C3)cc1OC | 0.771* | 8.8 | x | x | x | x
O=C(O)CCCc1nc2ccccc2s1 | 1.03 | -4.6 | x | x | x | x
COc1ccc(C2C3=C(CC(C)(C)CC3=O)OC3=C2C(=O)CC(C)(C)C3)cc1Br | 0.886 | 16.4 | x | x | x | x
O=C(N/N=C\c1ccccc1O)/C(=C\c1ccc2c(c1)OCO2)NC(=O)c1ccccc1 | 1.1 | 4.6 | x | x | x | x
N#C/C(=C\c1ccc(-c2ccccc2Cl)o1)C(=O)Nc1cccc2ncccc12 | 0.951 | 1.9 | x | x | x | x
SMILES | Cy5 interf NS3h | NS3h inh CB | HCV NS3h conf | SSB FP counter | Cy5 SSB interf | Cy5 interf conf
O=C1NC(=S)N(c2ccc(Cl)cc2)C(=O)/C1=C\c1ccc(-c2cccc(C(=O)O)c2)o1 | 1.01 | 71.8* | 57.3* | 97.6* | 0.924 | 0.905
COc1ccc(N2C(=O)C=CC2=O)cc1 | 0.769* | 83.9* | 48.9 | 0.5 | 1 | 0.773*
O=C(O)CN1C(=O)S/C(=C\c2ccc(Cl)cc2)C1=O | 1.04 | -4.9 | x | x | x | x
Cc1cccc(-c2nc3cc(NC(=O)COc4ccccc4[N+](=O)[O-])ccc3o2)c1 | 0.524* | 14.2 | x | x | x | x
CN(C1=NC(=O)/C(=C\C=C\c2ccccc2)S1)c1ccc(O)cc1 | 0.967 | 52.4* | 21.4 | 1.7 | 0.931 | 0.692*
O=C(Nc1ccc(Nc2ccccc2)cc1)c1ccc([N+](=O)[O-])cc1 | 0.947 | 17.2 | x | x | x | x
CCCC(=O)NS(=O)(=O)c1ccc(NS(=O)(=O)c2ccc(C)cc2)cc1 | 0.997 | -0.7 | x | x | x | x
CN(C)c1ccc(N2C(=O)C=CC2=O)cc1 | 0.96 | 64.6* | 42.5 | 16.3 | 1 | 0.757*
COc1cccc(N2C(=O)C(=O)C(=C(O)c3ccccc3)C2c2ccc(Cl)cc2)c1 (configuration not stated) | 1.02 | 8.8 | x | x | x | x
COc1cc(/C=C2\C(=O)N(c3ccc(S(N)(=O)=O)cc3)N=C2C)cc(Cl)c1O | 0.99 | 8.1 | x | x | x | x
COc1ccc(NC(=O)/C(C#N)=C/c2ccc(OC)cc2OC)cc1 | 0.966 | 14.5 | x | x | x | x
O=C(/C=C/c1ccco1)Nc1ccc(O)cc1C(=O)O | 1.05 | 61.1* | 39.4 | 92.7* | 0.905 | 0.996
O=C1/C(=C/C(Cl)=C/c2ccc([N+](=O)[O-])cc2)SC(=S)N1c1ccc(O)cc1 | 1.04 | 3.3 | x | x | x | x
O=C(Nc1ccc(Cl)c(Cl)c1)C1CC(=O)N(c2cccc([N+](=O)[O-])c2)C1 (configuration not stated) | 1.08 | 38.7 | 0.2 | 13.8 | 0.967 | 0.941
COc1ccc2oc(=O)c(C(=O)Nc3ccccc3F)cc2c1 | 1.03 | 6.6 | x | x | x | x
Cc1nc(NC(=O)c2ccccc2)sc1-c1csc(Nc2cccc(C(=O)O)c2)n1 | 0.798* | 37.4 | -0.8 | 22.3 | 0.929 | 0.728*
COc1ccc(C(=O)NCc2ccccc2C)cc1 | 1.04 | 4.0 | x | x | x | x
CCc1nc2ccccc2n1Cc1ccc([N+](=O)[O-])cc1 | 1.01 | 3.7 | x | x | x | x
Cc1ccc(C)n1-c1cc(C(=O)O)ccc1O | 1.4* | 96.1* | 84.8* | 103.6* | 0.942 | 1.04
Cc1cc2ncn(C(=O)c3ccc([N+](=O)[O-])cc3)c2cc1C | 0.942 | 7.1 | x | x | x | x
COC(=O)C1=C(C(=O)OC)SC(=C2C(=S)C(C)(C)N(C(=O)c3cccc(F)c3)c3c(OC)cccc32)S1 | 1.05 | 6.3 | x | x | x | x
CCOC(=O)C(C)Oc1ccc2c(C)c(C)c(=O)oc2c1 (configuration not stated) | 1.02 | 8.7 | x | x | x | x
COc1ccc2occ(C(=O)c3ccc(N)cc3)c2c1 | 1.08 | 39.6 | 6.6 | 18.7 | 0.872 | 0.85
Cc1cc(OCC(=O)Nc2ccc(F)c([N+](=O)[O-])c2)ccc1Cl | 1.2* | -0.3 | x | x | x | x
C=C(C)C(=O)Oc1ccc(N2C(=O)C=CC2=O)cc1 | 1.04 | 80.6* | 55.2* | 4.1 | 0.934 | 0.919
O=C(CSCc1ccc(F)cc1)Nc1ccccc1 | 0.933 | 7.1 | x | x | x | x
COc1cccc(/C=N\Nc2nc(C)cc(=O)[nH]2)c1O | 0.963 | 6.2 | x | x | x | x
